Laboratory results as given in PubChem BioAssay AID1578 (Sanford-Burnham Center for Chemical Genomics, 2009).
In all, about 290,000 compounds went through this assay and about 3,000 (1%) were called active. Shown is part of a subset that was picked to be rich in actives. Values without a mark were called inactive. No stated cut-off is given here; in the data, active means inhibition mostly above about 36% (no sharp cut-off); inactive means mostly below about 34%.

Test: inhibition of NOD1-driven NF-kB reporter – cell-based, luminescence, uHTS, primary screen (AID 1578);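 further: HEK-293T reporter cells stimulated with the NOD1 agonist gamma-tri-DAP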
Conditions: NOD1-driven NF-kB luciferase reporter cells, at 4 µM, hits give high values

SMILES	inhibition
COc1ccc(Cc2n[nH]c(=S)n2Cc2ccccc2)cc1Cl	44.7% (active)
Cc1cc(N2CC(C(=O)Nc3nccs3)CC2=O)ccc1C(C)C (configuration not stated)	-22.4%
COc1ccc(CCNC(=O)C(C)OC(=O)c2ccco2)cc1OC (configuration not stated)	-19.4%
CCSc1nnc(NC(=O)C2CCCCC2)s1	-31.5%
COc1cccc(/C=C2\SC(=S)N(CCCC(=O)N3CCCCC3)C2=O)c1	0%
O=C(c1ccc(-c2nc3ccccc3s2)s1)N1CCOCC1	82.9% (active)
CN1c2cccc3cccc(c23)N(C)C1(C)C	9.4%
CC(C)CC(=O)NC(NC(=S)Nc1sc2c(c1C#N)CCCC2)C(Cl)(Cl)Cl (configuration not stated)	64.5% (active)
Cc1ccc(CN(Cc2cc3cc(C)ccc3[nH]c2=O)C(=O)N2CCOCC2)cc1	-1.5%
Brc1ccc(-c2nc(-c3ccncc3)no2)cc1	-20.7%
Cc1noc(C)c1CSc1cc(C)c2ccccc2n1	-32.2%
CCc1ccc2c(CN3CCN(S(=O)(=O)c4ccc5c(c4)OCCO5)CC3)cc(=O)oc2c1	-2.7%
O=C(NC12CC3CC(CC(C3)C1)C2)N1CCN(c2ccccc2)CC1	-18%
Cn1ncc2c(Nc3ccc(Cl)c(Cl)c3)ncnc21	-5.2%
CC(C)(C)c1[nH]nc2c1C(c1ccsc1)C(C#N)=C(N)O2 (configuration not stated)	59.2% (active)
CCOc1ccc(/C=C/c2nc(C#N)c(NCCCOC)o2)cc1	-11.6%
CSc1cccc(NS(=O)(=O)c2ccccc2)c1	-20.4%
O=C(Nc1cccc([N+](=O)[O-])c1)C12CC3CC(C1)CC(n1cnc([N+](=O)[O-])n1)(C3)C2	92.1% (active)
COc1ccc(/C=C/C(=O)O/N=C(\N)c2cccnc2)cc1OC	-10%
CCOC(=O)c1c(-c2ccc(C)o2)csc1NC(=S)NC(=O)N(C)C	97.4% (active)
COc1ccc(N2CCN(C(=O)c3ccc(CNS(=O)(=O)c4cc(C)ccc4C)cc3)CC2)cc1	-18.8%
COC(=O)N/N=C(\C)c1ccc2ccccc2c1OC(F)F	-30%
CC(=O)Nc1nc(-c2cccc3ccccc23)cs1	-32.8%
COc1cc(C(=O)NC2CC(C)(C)NC(C)(C)C2)cc(OC)c1OC	-31.3%
C=C(C(=O)c1ccccc1)C(c1ccccc1)C(C)C(=O)c1ccccc1 (configuration not stated)	44.3%

SMILES	inhibition
O=C(Nc1ccccc1)c1cnc2ccccc2n1	-56.8%
COc1ccc(S(=O)(=O)NCc2ccncc2)cc1OC	24.7%
Cc1cc(NC(=O)c2ccccc2F)n(-c2nc3ccccc3[nH]2)n1	-8.4%
c1ccc(C2=NN(c3ccccc3)C(c3ccco3)C2)cc1 (configuration not stated)	54.1% (active)
CC(=O)c1cc2c(cc1NC(=O)CN1CCCCCCC1)OCO2	-24.2%
COc1ccc(C(=O)NCCNc2ccccc2[N+](=O)[O-])cc1	-34%
Cc1cc(O)c(C(=O)/C=C/c2ccc(Cl)cc2)c(=O)o1	46.1% (active)
CCN1CCN(Cc2ccc(NC(=O)c3ccc(C)c(NC(=O)c4cccc(-c5cn[nH]c(=O)c5)c4)c3)cc2C(F)(F)F)CC1	72% (active)
CCC(SC1=NCCS1)C(=O)Nc1nnc(-c2ccccc2OC)s1 (configuration not stated)	-17.6%
COc1ccccc1NC(=O)C(=O)N/N=C/c1ccc([N+](=O)[O-])s1	74.8% (active)
O=C(CSCc1cnn(-c2ccccc2)c1-n1cccc1)NCc1ccccn1	-18.4%
COc1ccc(CCNC(=O)CN(c2ccc(OC)c(OC)c2)S(=O)(=O)c2ccc(C)cc2)cc1	32.6%
Cc1ccc(N2C(=O)C3C(c4ccccc4)N4CCCN4C3(C)C2=O)cc1 (configuration not stated)	-27.5%
O=C(Cc1ccc(Cl)cc1Cl)Nc1cccc(S(=O)(=O)Nc2ccccc2F)c1	-7.5%
Cc1cccc(C)c1NS(=O)(=O)c1ccc2c(c1)C(=O)c1ccccc1C2=O	-19.6%
C=CCN1C(=O)N/C(=C/c2ccc(C)o2)C1=O	-35.1%
CCOc1ccc(OCC)c(N=c2oc3c(C)ncc(CO)c3cc2C(N)=O)c1	23.3%
COc1ccc(C(=O)c2no[n+]([O-])c2C(=O)c2ccc(OC)cc2)cc1	6.8%
COc1ccc(-c2csc(NC(=O)CCS(=O)(=O)c3ccccc3)n2)c(OC)c1	-13.4%
C=CCN(CC=C)C(=S)NC(=O)c1ccc(C)c(Br)c1	108% (active)
O=C(NCc1ccccc1)C(=O)Nc1nc(C23CC4CC(CC(C4)C2)C3)cs1	89.4% (active)
Cc1ccc2c(N)c(C)ccc2c1	-4.1%
Nc1nc(-c2ccccc2)c(N=Nc2ccc(Cl)cc2)s1	14.5%
COC(=O)CN1C(=O)C2(C(C#N)=C(N)Oc3ccccc32)C2=C1CC(C)(C)CC2=O (configuration not stated)	1.7%
COc1cscc1C(N)=O	6.7%

SMILES	inhibition
CC(Sc1n[nH]c(N)n1)C(=O)NC1CCCCC1C (configuration not stated)	-7.3%
Nc1nc(=S)[nH]c2c1C1(CCCCC1)Cc1ccccc1-2	-16.2%
C[n+]1c2n(c3ccccc31)N=C(c1ccc(-c3ccccc3)cc1)CS2	43.5%
Cc1cc(NC(=O)CSc2nccn2C)n(-c2ccccc2)n1	-0.5%
Cc1ccc(CNC(=O)C2CCCN(c3cnccn3)C2)cc1 (configuration not stated)	-5.5%
CC(=O)/C(C(=N)N1CCN(c2cccc(Cl)c2)CC1)=C(\C)O	24.8%
CCCCCCCCCC[N+](C)(C)CC/C=C1/c2ccccc2Sc2ccc(Cl)cc21	-0.8%
CC(CC(=O)N(C)C1CCCCC1)S(=O)(=O)c1ccc2c(c1)NC(=O)CO2 (configuration not stated)	-10.5%
CCOC(=O)C1CCCN(C(=O)CCCn2nnnc2CN2CCC(C)CC2)C1 (configuration not stated)	-6.9%
CCN(CC)S(=O)(=O)c1ccc(N/N=C(\C)c2ccncc2)c([N+](=O)[O-])c1	31%
COc1ccc(Sc2ccc(/C=C3\C(=O)NN(c4ccccc4)C3=O)o2)cc1	-2.5%
CC(=O)c1cccc(NC(=S)Nc2ccn(Cc3cccc4ccccc34)n2)c1	-5.1%
c1ccc(-c2nnnc3ccccc23)cc1	-26.7%
Cc1cccc(NC(NC(=O)c2ccccc2[N+](=O)[O-])C(Cl)(Cl)Cl)c1 (configuration not stated)	-3.9%
CCOC(=O)c1c(/N=C/c2ccccc2O)sc2c1CCC2	8.8%
COc1ccc(/C=N/NC(N)=S)cc1	-8.2%
Cc1ccc(S(=O)(=O)c2nc(-c3ccccc3F)oc2N2CC(C)OC(C)C2)cc1 (configuration not stated)	-20%
COc1ccc(-n2nnnc2SCC(=O)Nc2nc3c(s2)CCCC3)cc1	43.4%
COc1cc(/C=N/n2c(C)nc3ccccc3c2=O)cc(OC)c1O	-6.8%
CCN(CCCNC(=O)c1c(C)cc(=O)oc1C)c1ccccc1	8.4%
Cc1cccc(C=Nc2ccc3c4c(cccc24)CC3)c1O	-17.9%
O=C(/C=C/c1ccc(OC(F)F)cc1)Nc1cccc(S(=O)(=O)N2CCOCC2)c1	-23.1%
CN1CCCN(C(=O)c2ccc(Cl)s2)CC1	-15%
COc1ccc(C(CC(=O)O)NC(=O)c2cccs2)cc1 (configuration not stated)	-11.2%
CCCCOCCCNc1ncnc2c1[nH]c1ccccc12	65.9% (active)

SMILES	inhibition
O=C(CCCCn1c(=O)[nH]c2ccccc2c1=O)NCCC1=CCCCC1	-3.1%
Oc1c(Br)cc(Br)cc1CNn1cnnc1	5.1%
Cc1csc(=O)n1CC(=O)OCC(=O)Nc1cc(Cl)ccc1[N+](=O)[O-]	-34.9%
COc1ccc(NC2=NC(=S)N(c3ccccc3C)C23CCCCC3)cc1	-2.5%
Cc1nc2ccccc2cc1C(=O)Nc1ccccc1Cl	-21.8%
C=CCn1cc(C(C)=O)c(=O)[nH]c1=O	-20.3%
Cc1cc(C)n(-c2nc3c(c(=O)[nH]c(=O)n3C)n2C(C)C)n1	5.7%
C#CCNC(=O)C1=C[C@@H](c2cn(C(C)=O)c3ccccc23)C[C@@H](OCc2ccc(CO)cc2)O1	-23.5%
CC(=O)N1N=C(c2ccco2)CC1c1cccs1 (configuration not stated)	-6.4%
COc1ccccc1NS(=O)(=O)c1ccc2c(c1)NC(=O)C(C)S2 (configuration not stated)	49.3%
Oc1[nH]c2c(Cl)cc(Cl)cc2c1N=NC(=S)NCC1CCCO1 (configuration not stated)	104% (active)
Cc1cccc(Nc2nc3c(s2)CCCC3)c1	-49.8%
CCOC(=O)C1=C(C)N=c2s/c(=C/c3ccccc3)c(=O)n2C1c1ccc(OC)c(OC)c1 (configuration not stated)	-27.7%
O=C(Nc1nc(-c2ccc(-c3ccccc3)cc2)cs1)c1cc([N+](=O)[O-])ccc1N1CCOCC1	-31.8%
O=S(=O)(Nc1nc2ccccc2nc1Nc1cccc(S(=O)(=O)N2CCCCC2)c1)c1ccccc1	98.4% (active)
COc1ccc(S(=O)(=O)Nc2cc(Sc3ncn[nH]3)c(O)c3ccccc23)cc1	93.1% (active)
Oc1c(Cl)cc(Cl)c(Cl)c1Cc1c(O)c(Cl)cc(Cl)c1Cl	85.9% (active)
COc1ccc(CCn2c(C)cc(C(=O)CSc3nnnn3-c3ccccc3)c2C)cc1OC	-55.4%
COc1ccccc1CNC(=O)c1ccoc1C	47.6% (active)
Cc1cc(-c2ccc(C(C)C)c(S(=O)(=O)NCCN3CCC(C)CC3)c2)on1	-17.2%
O=[N+]([O-])c1cc(S(=O)(=O)C(F)(F)F)ccc1Sc1nc2ccccc2[nH]1	46.1%
Cc1ccc(Cn2nnc3c(=O)[nH]c(C4CCCN(S(=O)(=O)c5ccc(F)cc5)C4)nc32)cc1 (configuration not stated)	-17.1%
